Pf growth 96h: inhibits malaria parasite growth, 96 h; P. falciparum luciferase reporter growth, 96 h; Potency, µM (titrated, usually from 28.7 µM), usual class: inhibitors; 6.9% of 320,000 active
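Two-generation exposure (96 h) targets delayed-death phenotype. Reporter parasites carrying integrated firefly luciferase, in red cells at 2% hematocrit and 0.05% parasitemia final, kept at 37 C, 5% CO2; luminescence loss indicates inhibition.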
HCMV inh: blocks human cytomegalovirus replication; AID 1259415; HFF cells, HCMV-luciferase reporter, 72 h; stronger effect = lower value; 4.5% of 410,000 active; activity change, negative = inhibition, % at 57.5 µM; in the data active means activity change below about -60%; inconclusive means no clear call, values can overlap the other calls; inactive means above about -39%
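Compounds were evaluated in HFFs infected with an HCMV luciferase reporter virus (MOI 1 PFU/cell). Luciferase in lysates collected 72 h post infection served as the replication measure.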
Pf growth 48h: P. falciparum growth inhibition at 48 hours (one generation) | 5.9% of 310,000 active | P. falciparum luciferase growth in erythrocytes, 48 h | Potency, µM (doses to about 28.7 µM), most hits filed as inhibitors | AID 504832
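Parasite viability was followed by luminescence of a genomically integrated firefly luciferase. Cultures held 0.1% parasitemia at 2% hematocrit (final), incubated under 5% CO2 at 37 C.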
HCV inh: inhibitors of hepatitis C virus infection | Huh7.5.1 HCVcc-Cre infection, luciferase reporter, 44 h | AID 651820 | 3.4% of 340,000 active | Potency, µM (series often up to 41.8 µM), most hits filed as inhibitors
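A cell-based infection assay in which seeded cells (1,000 per well) receive test compound after 4 h, are inoculated with HCVcc-Cre at approximately 0.5 moi, and are incubated 44 h before luminescence detection.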
Of the large screens only hits and unclear results are named; the others gave an inactive call; ! = not active in a repeat. Compounds with a hit are over-represented: about 13% of the library has one in this group of screens. Unless noted, the call rests on the fitted dose curve; in most records, active means well fitted inhibition curve with a large enough effect; inconclusive means small, poorly fitted or top-dose-only effect, or another doubt; inactive means no such curve, though single readings can be large or run the other way.

COc1ccc(-c2cc(C3CCN(Cc4ccc([N+](=O)[O-])cc4)CC3)[nH]n2)cc1	Pf growth 96h inconclusive, HCMV inh inconclusive, HCV inh inconclusive
Cc1noc(C)c1C(=O)Nc1cccc(S(=O)(=O)N2CCCCC2)c1	Pf growth 96h 8.3µM
CCc1nnc2n1N=C(c1ccc(-c3cc(Cl)ccc3Cl)o1)CS2	Pf growth 96h 9.3µM (no result: Pf growth 48h)
COc1ccc(Nc2ncc3c(n2)CC(c2ccc(C)cc2)CC3=O)cc1 (centres undefined)	Pf growth 96h inconclusive, Pf growth 48h inconclusive
CCCN(C(=O)c1cc2c(s1)-c1c(C)cccc1OC2)c1ccc(OCC)cc1	none (no result: Pf growth 96h, Pf growth 48h, HCV inh)
CCCOc1ccc(C(=O)N2CC3(CC(c4cccc(NC(=O)[C@@H]5CCC(=O)N5)c4)=NO3)C[C@H]2C(=O)NC2(C(N)=O)CC2)cc1 (some centres undefined)	HCMV inh -64
CC(=O)c1cccc(N(C(=O)Cn2nnc3ccccc32)C(C(=O)NCc2ccccc2)c2ccc(F)cc2)c1 (centres undefined)	none (no result: Pf growth 96h, Pf growth 48h, HCV inh)
COc1ccc(-n2cc3ccc([N+](=O)[O-])cc3n2)cc1	HCMV inh -96, HCV inh inconclusive
Cc1ccccc1NC(=O)c1c(NC(=O)c2ccncc2)sc2c1CCC(C(C)(C)C)C2 (centres undefined)	none (no result: Pf growth 96h, Pf growth 48h, HCV inh)
O=C(COC(=O)c1ccccc1Nc1ccccc1)NCc1ccccc1	Pf growth 96h inconclusive, Pf growth 48h inconclusive
CCOCCCNC(=O)/C(C#N)=C/c1ccc(-c2ccc(S(=O)(=O)N3CCOCC3)cc2)o1	Pf growth 96h 13µM, HCV inh inconclusive (no result: HCMV inh)
CCn1c(C(=O)NCc2ccccc2)cc2sc(Cl)cc21	none (no result: Pf growth 96h, Pf growth 48h, HCV inh)
COc1ccc(NC(=O)Nc2ccccc2SC)cc1	Pf growth 96h 5.9µM
Cn1c(=O)n(C)c2cc(NC(=O)c3ccc(F)cc3)c(Br)cc21	Pf growth 96h 2.9µM, HCMV inh inconclusive, Pf growth 48h inconclusive
O=C(CCn1c(=O)oc2ccccc21)N1CCN(c2ccccc2F)CC1	Pf growth 96h inconclusive
Cc1ccc(S(=O)(=O)NCC2CCC(C(=O)NCCCN3CCCC3=O)CC2)cc1 (centres undefined)	HCMV inh -62
Oc1ccc(-c2onc(C(F)(F)F)c2-c2cscn2)c(O)c1	HCMV inh inconclusive, Pf growth 48h inconclusive, HCV inh inconclusive
CC(C)CCC(CCN1CCCC1)c1ccc2c(c1)OCO2 (centres undefined)	Pf growth 96h inconclusive, Pf growth 48h inconclusive, HCV inh inconclusive
COc1ccc(OC)c(N(CCN2C(=O)c3ccccc3C2=O)C(=O)CCl)c1	HCMV inh -97.7 (no result: Pf growth 96h, Pf growth 48h, HCV inh)
Cc1cccc(C(=O)c2cn[nH]c2-c2ccc(C)cc2O)c1	Pf growth 96h inconclusive
CCOc1ccc(Nc2c(S(=O)(=O)c3ccccc3)cnc3ccc(F)cc23)cc1	none (no result: Pf growth 96h, Pf growth 48h, HCV inh)
CN(c1ccccc1)c1nc(N)c([N+](=O)[O-])c(Nc2ccccc2F)n1	Pf growth 96h inconclusive, HCV inh 5.6µM
Cc1ccc2c(c1)C(=O)C(=O)N2CC(=O)OC(C)C	Pf growth 96h 0.029µM
CCc1nc(-c2cc(S(=O)(=O)N3CCN(c4ccc(F)cc4)CC3)ccc2OC)no1	none (no result: Pf growth 96h, Pf growth 48h, HCV inh)
Cc1oc2ncn(C)c(=O)c2c1C(=O)NCCCN(Cc1ccccc1)C(C)C	none (no result: Pf growth 96h, Pf growth 48h, HCV inh)
CCOC(=O)c1ccc(N2C(=O)C(CC(=O)NC)N(CCc3ccc(OC)c(OC)c3)C2=S)cc1 (centres undefined)	Pf growth 48h 13µM, HCV inh inconclusive
COc1ccc(OC)c(C2=NOC(C(=O)N3CCCc4ccccc43)C2)c1 (centres undefined)	HCMV inh -60.0, HCV inh inconclusive (no result: Pf growth 96h)
COc1cc(NC(=O)CSc2cc(=O)n(C)c3ccccc23)cc(OC)c1OC	none (no result: Pf growth 96h, Pf growth 48h, HCV inh)
COc1ccc(S(=O)(=O)N2CCC(c3nc4ccccc4s3)CC2)cc1OC	none (no result: Pf growth 96h, Pf growth 48h, HCV inh)
CCOc1ccccc1NC(=O)CSc1nccn1-c1ccc(Cl)cc1	HCMV inh -72 (no result: Pf growth 96h, Pf growth 48h, HCV inh)
CCOC(=O)c1cnc(NCc2ccccc2OC)c2ccccc12	none (no result: Pf growth 96h, Pf growth 48h, HCV inh)
CC1=C(c2ccc(C(C)C)cc2)S(=O)(=O)N=C1N1CCC(C(=O)NCc2ccc(C)o2)CC1	none (no result: Pf growth 96h, Pf growth 48h, HCV inh)
CCCN1C(=O)C(=O)c2cc(Cl)ccc21	HCMV inh -86, HCV inh inconclusive (no result: Pf growth 96h, Pf growth 48h)
CCN(CC)S(=O)(=O)c1ccc(C(=O)Nc2ccc3c(c2)OCCO3)cc1	Pf growth 96h inconclusive, Pf growth 48h 6.6µM
COc1cc(C(=O)Nc2ccc3ccccc3c2)cc(OC)c1OC	Pf growth 96h 1.65µM, Pf growth 48h 5.22µM, HCV inh inconclusive
Cc1[nH]nc2c1C(c1ccc(OC(=O)c3ccco3)cc1)C(C#N)=C(N)O2 (centres undefined)	none
CCCN(C(=O)COc1cc(=O)n(CC)c2ccccc12)c1ccc(C(C)C)cc1	HCMV inh -102.1 (no result: Pf growth 96h, Pf growth 48h, HCV inh)
O=C(CCC(=O)N1CC2CCCN2c2ccccc21)NCc1ccccc1 (centres undefined)	none (no result: Pf growth 96h, Pf growth 48h, HCV inh)
COc1ccc(CCn2c(=N)c(C(=O)NCC3CCCO3)cc3c(=O)n4ccccc4nc32)cc1OC (centres undefined)	Pf growth 96h inconclusive, HCMV inh -110, Pf growth 48h inconclusive
COc1ccc(C2/C=C\CN(C(=O)c3ccccc3)[C@H](Cc3ccccc3)C(=O)N2Cc2ccc(F)cc2)cc1 (some centres undefined)	Pf growth 96h inconclusive, HCMV inh -63, Pf growth 48h inconclusive, HCV inh inconclusive
O=C(Nc1ccc(-c2csc(Nc3ccccc3)n2)cc1)c1ccccc1	Pf growth 96h inconclusive, HCMV inh -63, Pf growth 48h inconclusive, HCV inh inconclusive
CCOc1ccc(OCC(=O)Nc2nnc3n2CCS3)cc1	none (no result: Pf growth 96h, Pf growth 48h, HCV inh)
O=C(Cn1c(=O)oc2ccccc21)N1CCN(c2ccccc2)CC1	Pf growth 96h 13µM
Cc1ccc(-c2nc(NCCN3CCOCC3)c3ccccc3n2)cc1	Pf growth 96h 4.1µM (no result: Pf growth 48h)
O=C(COc1ccc(Br)cc1Br)NNC(=O)c1cccs1	none
NS(=O)(=O)c1ccc(NC(=O)c2ccc(S(=O)(=O)N3CCCCCC3)cc2)cc1	HCMV inh -64 (no result: Pf growth 96h, Pf growth 48h)
